In all, about 5,500 compounds went through this assay and about 2,000 (36%) were called active. Roughly 18% stayed inconclusive and do not appear here. Cut-off read from the data, not from the text of the source: active = normalized growth mostly below about 0.91 (no sharp cut-off); inconclusive = no clear call, values can overlap the other calls; inactive = mostly above about 0.92. Some of the results follow.
Assay: chemical genetic growth profiling, strain panel (AID 1159580);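 note: tested at 20 µM; growth read once vehicle control cultures reached saturation at 30 °C; 1 = growth at the plate median or of vehicle wells; lower values mean less growth of the strain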
Settings: growth OD
[1] = S. cerevisiae deletion strains, locus YAL013W, strain DEP1, hits give low values
[2] = S. cerevisiae deletion strains, locus YAL040C, strain CLN3, hits give low values
[3] = S. cerevisiae deletion strains, locus YER002W, strain NOP16, hits give low values
[4] = S. cerevisiae deletion strains, locus YGR078C, strain PAC10, hits give low values
[5] = S. cerevisiae deletion strains, locus YNL153C, strain GIM3, hits give low values
[6] = S. cerevisiae deletion strains, locus YNL175C, strain NOP13, hits give low values
[7] = S. cerevisiae deletion strains, locus YNL197C, strain WHI3, hits give low values
[8] = S. cerevisiae deletion strains, locus YNL224C, strain SQS1, hits give low values
[9] = S. cerevisiae deletion strains, locus YOR083W, strain WHI5 (second series), hits give low values
[10] = S. cerevisiae deletion strains, locus YBR229C, strain ROT2, hits give low values
[11] = S. cerevisiae deletion strains, locus YDL101C, strain DUN1, hits give low values
[12] = S. cerevisiae deletion strains, locus YDR150W, strain NUM1, hits give low values
[13] = S. cerevisiae deletion strains, locus YEL061C, strain CIN8, hits give low values
[14] = S. cerevisiae deletion strains, locus YHR030C, strain SLT2, hits give low values
[15] = S. cerevisiae deletion strains, locus YJR043C, strain POL32, hits give low values
[16] = S. cerevisiae deletion strains, locus YJR075W, strain HOC1, hits give low values
[17] = S. cerevisiae deletion strains, locus YKL190W, strain CNB1, hits give low values
[18] = S. cerevisiae deletion strains, locus YLR039C, strain RIC1, hits give low values
[19] = S. cerevisiae deletion strains, locus YLR262C, strain YPT6, hits give low values
[20] = S. cerevisiae deletion strains, locus YMR263W, strain SAP30, hits give low values
[21] = S. cerevisiae deletion strains, locus YPL241C, strain CIN2, hits give low values

Measured: normalized growth

Cc1cccc(C)c1NC(=O)C[N+](C)(C)C
inactive: [1] 1.03 | [2] 0.995 | S. cerevisiae deletion strains, locus YCL061C, strain MRC1 (second series), hits give low values 1 | S. cerevisiae deletion strains, locus YDR363W, strain ESC2, hits give low values 1.01 | [3] 1.01 | [4] 0.984 | S. cerevisiae deletion strains, locus YGR229C, strain SMI1, hits give low values 1 | [5] 1.01 | [6] 0.993 | [7] 0.989 | [8] 1.01 | [9] 1.02

CN1C2CCC1CC(=NO)C2
inactive: [1] 0.993 | [10] 0.982 | [11] 1.02 | [12] 0.991 | [13] 0.997 | [4] 1 | [14] 1.07 | S. cerevisiae deletion strains, locus YHR087W, strain rtc3, hits give low values 0.993 | S. cerevisiae deletion strains, locus YJL187C, strain SWE1, hits give low values 0.989 | [15] 0.986 | [16] 0.984 | [17] 0.994 | [18] 0.998 | S. cerevisiae deletion strains, locus YLR058C, strain SHM2 (second series), hits give low values 0.983 | S. cerevisiae deletion strains, locus YLR085C, strain ARP6, hits give low values 1.02 | [19] 0.997 | S. cerevisiae deletion strains, locus YML094W, strain GIM5, hits give low values 1.01 | S. cerevisiae deletion strains, locus YMR219W, strain ESC1, hits give low values 1.01 | [20] 0.986 | [5] 1.03 | S. cerevisiae deletion strains, locus YNL298W, strain CLA4 (second series), hits give low values 1.03 | S. cerevisiae deletion strains, locus YNL322C, strain KRE1, hits give low values 1 | S. cerevisiae deletion strains, locus YNR030W, strain Alg12, hits give low values 0.986 | S. cerevisiae deletion strains, locus YPL055C, strain LGE1, hits give low values 0.984 | [21] 0.975 | S. cerevisiae deletion strains, locus YPR135W, strain CTF4, hits give low values 1.03

CO[C@@]1(NC(=O)CSCC#N)C(=O)N2C(C(=O)O)=C(CSc3nnnn3C)CS[C@@H]21
inactive: [2] 1.01 | [3] 0.986 | [4] 1 | [16] 1 | [6] 0.995 | [7] 1 | [8] 1 | [9] 1 | [21] 1

Cc1occc(=O)c1/C=C/O
inactive: S. cerevisiae deletion strains, locus YBR021W, strain FUR4, hits give low values 0.994 | [10] 1 | S. cerevisiae deletion strains, locus YCL029C, strain bik1, hits give low values 1.02 | S. cerevisiae deletion strains, locus YDL035C, strain GPR1, hits give low values 0.999 | S. cerevisiae deletion strains, locus YDL074C, strain BRE1, hits give low values 1.01 | [11] 1 | S. cerevisiae deletion strains, locus YDL134C, strain PPH21, hits give low values 0.997 | S. cerevisiae deletion strains, locus YDL185W, strain tfp1, hits give low values 1.03 | S. cerevisiae deletion strains, locus YDL192W, strain arf1, hits give low values 1.02 | S. cerevisiae deletion strains, locus YDR101C, strain arx1, hits give low values 0.989 | [12] 0.999 | S. cerevisiae deletion strains, locus YDR162C, strain NBP2, hits give low values 0.991 | S. cerevisiae deletion strains, locus YDR318W, strain mcm21, hits give low values 1.01 | S. cerevisiae deletion strains, locus YDR388W, hits give low values 1.01 | S. cerevisiae deletion strains, locus YDR502C, strain sam2, hits give low values 0.995 | [13] 1 | S. cerevisiae deletion strains, locus YER110C, hits give low values 1.02 | S. cerevisiae deletion strains, locus YER155C, strain BEM2, hits give low values 0.996 | S. cerevisiae deletion strains, locus YER167W, strain BCK2, hits give low values 0.996 | S. cerevisiae deletion strains, locus YGL078C, strain dbp3, hits give low values 1.03 | S. cerevisiae deletion strains, locus YGL086W, strain mad1, hits give low values 0.989 | S. cerevisiae deletion strains, locus YGL248W, strain PDE1, hits give low values 0.995 | [4] 0.996 | S. cerevisiae deletion strains, locus YGR135W, strain pre9, hits give low values 1.02 | S. cerevisiae deletion strains, locus YGR252W, strain gcn5, hits give low values 0.985 | [14] 1 | S. cerevisiae deletion strains, locus YHR079C, strain IRE1 (second series), hits give low values 1.02 | S. cerevisiae deletion strains, locus YHR094C, strain hxt1, hits give low values 1.01 | S. cerevisiae deletion strains, locus YHR129C, strain ARP1, hits give low values 1 | S. cerevisiae deletion strains, locus YHR200W, strain rpn10, hits give low values 1.01 | S. cerevisiae deletion strains, locus YIL066C, strain RNR3, hits give low values 1 | S. cerevisiae deletion strains, locus YIL073C, strain SPO22, hits give low values 1.03 | S. cerevisiae deletion strains, locus YIL125W, strain kgd1, hits give low values 1.01 | S. cerevisiae deletion strains, locus YIR030C, strain dcg1, hits give low values 1.01 | S. cerevisiae deletion strains, locus YJL095W, strain BCK1, hits give low values 0.989 | S. cerevisiae deletion strains, locus YJL134W, strain LCB3, hits give low values 1.01 | S. cerevisiae deletion strains, locus YJL168C, strain set2, hits give low values 1.01 | S. cerevisiae deletion strains, locus YJL187C, strain SWE1 (second series), hits give low values 0.998 | [15] 0.991 | [16] 0.995 | S. cerevisiae deletion strains, locus YKL009W, strain mrt4, hits give low values 1.01 | S. cerevisiae deletion strains, locus YKL068W, hits give low values 1.01 | S. cerevisiae deletion strains, locus YKL085W, strain MDH1 (second series), hits give low values 1.02 | S. cerevisiae deletion strains, locus YKL085W, strain MDH1, hits give low values 1.02 | [17] 1.01 | S. cerevisiae deletion strains, locus YKR001C, strain vps1, hits give low values 1.01 | [18] 1.02 | S. cerevisiae deletion strains, locus YLR058C, strain SHM2, hits give low values 1 | S. cerevisiae deletion strains, locus YLR102C, strain apc9, hits give low values 1.01 | [19] 1.07 | S. cerevisiae deletion strains, locus YLR268W, strain sec22, hits give low values 1.01 | S. cerevisiae deletion strains, locus YLR330W, strain CHS5, hits give low values 1 | S. cerevisiae deletion strains, locus YLR342W, strain FKS1 (second series), hits give low values 1.01 | S. cerevisiae deletion strains, locus YLR371W, strain rom2, hits give low values 1.02 | S. cerevisiae deletion strains, locus YLR418C, strain cdc73, hits give low values 0.977 | S. cerevisiae deletion strains, locus YML016C, strain PPZ1, hits give low values 1 | S. cerevisiae deletion strains, locus YML032C, strain rad52, hits give low values 1.01 | S. cerevisiae deletion strains, locus YML124C, strain tub3, hits give low values 1.01 | S. cerevisiae deletion strains, locus YMR078C, strain ctf18, hits give low values 1 | S. cerevisiae deletion strains, locus YMR223W, strain ubp8, hits give low values 0.997 | [20] 0.999 | S. cerevisiae deletion strains, locus YMR307W, strain GAS1, hits give low values 1.02 | S. cerevisiae deletion strains, locus YNL067W, strain RPL9B, hits give low values 0.993 | [5] 0.994 | S. cerevisiae deletion strains, locus YNL233W, strain BNI4, hits give low values 0.974 | S. cerevisiae deletion strains, locus YNL250W, strain rad50, hits give low values 1.01 | S. cerevisiae deletion strains, locus YNL271C, strain bni1, hits give low values 1.04 | S. cerevisiae deletion strains, locus YNL298W, strain CLA4, hits give low values 1.02 | S. cerevisiae deletion strains, locus YNL307C, strain MCK1, hits give low values 1.02 | S. cerevisiae deletion strains, locus YNR052C, strain pop2, hits give low values 1.01 | S. cerevisiae deletion strains, locus YOL006C, strain TOP1, hits give low values 0.981 | S. cerevisiae deletion strains, locus YOL012C, strain htz1 0.887 | S. cerevisiae deletion strains, locus YOL147C, strain pex11, hits give low values 1.01 | S. cerevisiae deletion strains, locus YOR061W, strain CKA2, hits give low values 1.01 | S. cerevisiae deletion strains, locus YOR069W, strain VPS5, hits give low values 1 | S. cerevisiae deletion strains, locus YOR136W, strain idh2, hits give low values 1.02 | S. cerevisiae deletion strains, locus YOR144C, strain elg1, hits give low values 1.01 | S. cerevisiae deletion strains, locus YOR184W, strain ser1, hits give low values 1 | S. cerevisiae deletion strains, locus YOR316C, strain cot1, hits give low values 1.03 | [21] 1 | S. cerevisiae deletion strains, locus YPR119W, strain clb2, hits give low values 1.02 | S. cerevisiae deletion strains, locus YPR141C, strain kar3, hits give low values 1.02 | S. cerevisiae deletion strains, locus YPR163C, strain tif3, hits give low values 0.994 | S. cerevisiae deletion strains, locus YPR167C, strain met16, hits give low values 1.02 | S. cerevisiae deletion strains, strain wtn01, hits give low values 1.03 | S. cerevisiae strains, strain wild type, hits give low values 1.01
